The list is not random: actives were taken first. Their share in the collection is about 0.4%.
EPAC2 antagonist: antagonists of human EPAC2; Q8WZA2; Potency, µM (titrated, usually from 114 µM), without a hit: at the top dose activity, negative = inhibition, most hits filed as inhibitors; EPAC2 GEF exchange of Rap1B-BODIPY-GDP, fluorescence; actives 0.18% (n = 360,000); AID 720708; note: % is set by controls: 0 for no effect and ±100 for the full control effect; nearly all actives have a fitted effect of over 45% in size
Target sequence (Q8WZA2 whole entry, looked up): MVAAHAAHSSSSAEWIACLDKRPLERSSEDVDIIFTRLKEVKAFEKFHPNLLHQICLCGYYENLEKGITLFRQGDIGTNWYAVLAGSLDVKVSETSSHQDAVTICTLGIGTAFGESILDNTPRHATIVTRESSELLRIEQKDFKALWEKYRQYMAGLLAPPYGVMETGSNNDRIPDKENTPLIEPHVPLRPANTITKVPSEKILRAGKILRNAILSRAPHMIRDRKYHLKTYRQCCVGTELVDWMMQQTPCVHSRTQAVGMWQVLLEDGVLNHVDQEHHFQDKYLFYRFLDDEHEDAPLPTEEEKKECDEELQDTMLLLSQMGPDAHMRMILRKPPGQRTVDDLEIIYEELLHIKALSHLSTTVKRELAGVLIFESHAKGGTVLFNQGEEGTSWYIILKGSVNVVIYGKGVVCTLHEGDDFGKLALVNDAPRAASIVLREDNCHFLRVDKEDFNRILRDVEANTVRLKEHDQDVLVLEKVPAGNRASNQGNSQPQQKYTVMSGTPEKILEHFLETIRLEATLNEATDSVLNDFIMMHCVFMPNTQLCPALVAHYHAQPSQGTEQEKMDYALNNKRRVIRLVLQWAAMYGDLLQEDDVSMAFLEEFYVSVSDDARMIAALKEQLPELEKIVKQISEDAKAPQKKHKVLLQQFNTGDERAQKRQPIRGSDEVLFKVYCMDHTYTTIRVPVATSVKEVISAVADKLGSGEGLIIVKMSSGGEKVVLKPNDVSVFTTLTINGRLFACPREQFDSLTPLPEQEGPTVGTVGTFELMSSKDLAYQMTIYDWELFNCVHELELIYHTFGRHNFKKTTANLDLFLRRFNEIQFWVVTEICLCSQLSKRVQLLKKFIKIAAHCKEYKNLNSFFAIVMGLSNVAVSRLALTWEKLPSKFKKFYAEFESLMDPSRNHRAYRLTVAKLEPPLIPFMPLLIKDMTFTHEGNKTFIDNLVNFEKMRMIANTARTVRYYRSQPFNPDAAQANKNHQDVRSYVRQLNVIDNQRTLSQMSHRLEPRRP
EPAC2 ag: EPAC2 (human) agonism; Q8WZA2; EPAC2 activation, biochemical qHTS; response scale: 100% = 6.5 mM cAMP response; Potency, µM (series often up to 154 µM), inactives show at the top dose activation, most hits filed as activators; actives 0.079% (n = 360,000); note: nearly all actives have a fitted effect of over 50% in size
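Each well held 100 nM EPAC2, 250 nM RAP1B-BODIPY-GDP and 50 uM GDP. Fluorescence, read at 5-min intervals to 30 min, was referenced to a 6.5 mM cAMP positive control.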
EPAC1 agonist: agonists of human EPAC1 | EPAC1 agonist qHTS, biochemical assay; response scale: 100% = response to 6.5 mM cAMP | O95398 | actives 0.073% (n = 360,000) | Potency, µM (top dose mostly 154 µM), for the others: at the top dose activation, usual class: activators; note: nearly all actives have a fitted effect of over 60% in size
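Compounds were pinned as a concentration titration into mixtures of EPAC1 (100 nM), BODIPY-GDP-loaded Rap1B (250 nM) and GDP (50 uM). After 5 min at room temperature, fluorescence was followed for 30 min; activity was scaled to 6.5 mM cAMP.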
EPAC1 antagonist: blocks human EPAC1 exchange factor. EPAC1 GEF assay, Rap1b-BODIPY-GDP exchange fluorescence. Potency, µM (highest dose often 115 µM), inactives show at the highest dose activity change, negative = inhibition, most hits filed as inhibitors. actives 0.14% (n = 360,000);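 note: plate controls were vehicle for no effect and positive control for full effect; nearly all actives have a fitted effect of over 50% in size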
ERG Ets-DNA blk: inhibitors of human ERG Ets domain-DNA interaction; P11308; actives 0.028% (n = 370,000); AID 624246; fluorescence polarization, His-ERG Ets domain / labelled DNA; Potency, µM (doses to about 76.9 µM), for inactives: at the top dose FP activity, negative = inhibition, actives largely listed as inhibitors; active = well fitted inhibition curve with a large enough effect in the polarisation, with a control signal flat; inconclusive = small, poorly fitted or top-dose-only effect, or effect the other way, or a change in a side signal; inactive = no such curve, though single readings can be large or run the other way; the % refers to the polarisation;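 note: polarization taken with two DNA probes labelled with fluorescein and Texas red; % of control where 0% means no effect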
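His-tagged ERG Ets domain (1 uM in the protein solution; 300mM KCl, 50mM Tris-HCl, 1mM EDTA, 1mM DTT, pH 7.5) received compound, then a probe mix of 5 nM fluorescein-DNA and 100nM Texas-615-DNA. Fluorescence polarization was read for both dyes.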
RGS4 inhibitor: blocks human RGS4-accelerated GTP hydrolysis; P49798; Transcreener GDP fluorescence polarization, RGS4-accelerated GTP hydrolysis; Potency, µM (top dose mostly 114 µM), inactives show at the highest dose activity change, negative = inhibition, usual class: inhibitors; actives 0.039% (n = 390,000); AID 504845; note: % is set by controls: 0 for no effect and ±100 for the full control effect; nearly all actives have a fitted effect of over 75% in size
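MLSMR compounds (23 nl, pin-transferred) preincubated 10 min at room temperature with a 500nM (2x) first reagent, then RGS4 at 900nM (2x) plus Transcreener GDP mix added; fluorescence polarization (620/688 nm) read before and after 90 min at 30 °C.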
Starred values were filed as active, the others as inactive; ? = inconclusive; . = no result shown; ! = not confirmed by another sample; [ ] = another dose, or the depositor's remark. Unless noted, calls come from the whole dose curve; as a rule, active = well fitted curve in the direction sought with a large enough effect; inconclusive = small, poorly fitted or top-dose-only effect, or another doubt; inactive = no such curve, though single readings can be large; an effect the other way counts as inactive or inconclusive. Potency is the fitted concentration of half-maximal effect.

SMILES	EPAC2 antagonist	EPAC2 ag	EPAC1 agonist	EPAC1 antagonist	ERG Ets-DNA blk	RGS4 inhibitor
CN1/C(=C\C(=O)Nc2ccc(Cl)cc2)C(C)(C)c2ccccc21	-2%	6%	5%	3%	0%	-6%
CCC(C)c1ccccc1OCCn1c(CCNC(=O)C2CCCCC2)nc2ccccc21 (stereo not given)	.	.	.	.	.	-53%
CCCCC/C=C\C/C=C\CCCCCCCC(N)=O	.	.	.	.	.	24µM*
CC(C)(C)c1ccc(/C=C/C(=O)Nc2ccc3c(c2)OCCO3)cc1	.	.	.	.	.	-7%[56.9 µM]
COc1ccc([N+](=O)[O-])cc1NC(=S)Nc1ccccc1	6%	7.9µM*	0%	-2%	2%	13%
O=c1[nH]c(Nc2ccccc2)cc2cc(Br)ccc12	-10%	6%	-5%	?	9%	-15%
O=C1C(=Cc2ccccc2Cl)CCc2ccccc21	35µM*	3%	-4%	?	.	.
COc1ccc(-c2cn3nc(N4CCCC(C(=O)NCc5ccccc5C)C4)sc3n2)cc1 (stereo not given)	.	.	.	.	-1%	-36%
CCc1ccc(CNc2ccc(O)cc2)cc1	15%	9%	0%	8.9µM*	-9%	?
CCCCN(CC)CCCNC(=O)C1CCN(c2nc3ccc(CC)cc3s2)CC1	.	.	.	.	-9%	31%
CCC(=O)N1CCc2cc(OC)c(OC)cc2C1COc1ccccc1OC (stereo not given)	45µM*	-1%	10%	16%	5%	13%
NC(=O)c1cc2ccc(O)cc2oc1=NCc1ccccc1	36%	100µM*	19%	15%	-2%	12%
C=C(C)CSc1nc2sc3c(c2c(=O)n1-c1ccccc1)CCC(C)C3 (stereo not given)	.	.	.	.	-3%	-15%
COc1ccc(C(CC(=O)N2CCCC2)c2c(OC)cc(OC)c3c(-c4ccccc4)cc(=O)oc23)cc1 (stereo not given)	?	9%	8%	?	-6%	-48%
COc1cc(/C=C2\C(=N)N3N=C(S(C)(=O)=O)SC3=NC2=O)cc(OC)c1OCCOc1ccccc1C	?	10%	4%	50µM*	3%	-15%
CCOc1cccc(CNc2ccc(O)cc2)c1OCc1ccc(Cl)cc1	35µM*	-1%	15%	25µM*	?	?
Nc1nc(NCCO)nc(N2CCCCCC2)c1[N+](=O)[O-]	16%	9%	-4%	-4%	-2%	35%
COc1cccc(OCCOc2ccc(/C=C3\C(=N)N4N=C(S(C)(=O)=O)SC4=NC3=O)cc2OC)c1	-3%	4%	1%	71µM*	7%	-18%
O=C(CCC1CCCC1)Nc1ccc([N+](=O)[O-])cn1	10%	-2%	112µM*	103%	-4%	6%
O=C(O)COc1c(Cl)cc(/C=C2\NC(=O)NC2=O)cc1Br	2%	-1%	5%	-5%	0%	-17%
O=C(Cn1nc2c(cc1=O)CCCC2)NCc1ccccc1Cl	.	.	.	.	4%	-20%
O=C(O)Cc1c[nH]c2ccc(O)cc12	-4%	-2%	-21%	9%	20%	21µM*!
O=C(Nc1ccc2nc(-c3ccco3)c(-c3ccco3)nc2c1)NC1CC1	13%	6%	1%	50µM*	2%	?
CN(C(=O)NCc1noc2ccccc12)c1cccc(Cl)c1	.	.	.	.	1%	11%
C=C(C)Cn1c(C)cc(C)c(S(=O)(=O)c2ccc(C)cc2)c1=O	35µM*	10%	-9%	-15%	-6%	11%
SMILES	EPAC2 antagonist	EPAC2 ag	EPAC1 agonist	EPAC1 antagonist	ERG Ets-DNA blk	RGS4 inhibitor
N#Cc1c(-c2ccc(F)cc2)cc(-c2ccccc2)nc1SCC(=O)NCC(=O)O	13%	-5%	9%	79µM*	1%	?
CCOc1ccc(C(=O)NNC(=O)CN2C(=O)NC3(CCCC3)C2=O)cc1	7%	-3%	5%	3%	-17%	1%
O=c1c2ccccc2c(-c2n[nH]c(=S)o2)nn1Cc1ccccc1	2%	3%	-6%	?	-11%	-48%[56.9 µM]
COc1cc(/C=C2\C(=O)N(c3ccccc3)N=C2C)ccc1Oc1ccc([N+](=O)[O-])cc1[N+](=O)[O-]	-1%	3%	4%	-9%	-1%	-43%
CCOc1ccccc1NC(=O)Cn1c(=O)n(-c2ccccc2)c(=O)c2c1c1cc(C)ccc1n2C	.	.	.	.	-2%	1%
O=C(O)C1Nc2c(Cl)cc(Cl)cc2C2C=CCC12 (stereo not given)	-2%	1%	5%	18µM*	52%	?
CN1/C(=C\C=C(/C#N)C(=O)Nc2ccc(Cl)cc2)C(C)(C)c2ccccc21	57%	50µM*	?	60%	-7%	12%
CC(=O)NC(c1ccccc1)c1cc(Cl)c2cccnc2c1O (stereo not given)	40µM*	7%	-2%	1%	-12%	-4%
Oc1cccc(/C=N/NC(=S)Nc2cccnc2)c1O	9%	4%	-7%	11µM*	12%	-36%
COC(=O)c1cc(C)nc2c1C(=O)C(=O)C=C2N1CCOCC1	?	?	-9%	3.5µM*	7%	-36%
C=CCOc1ccc(C=NNc2ccc(S(=O)(=O)Nc3ccccc3C(=O)O)cc2[N+](=O)[O-])cc1OC	?	1%	-6%	50µM*	-1%	?
N=C(N)SCCc1ccc(CCSC(=N)N)cc1	.	.	.	.	.	5%[56.9 µM]
CCOc1ccc(CCNC(c2nnc(-c3ccccc3)o2)c2ccccc2Cl)cc1OCC (stereo not given)	.	.	.	.	-2%	-21%
COc1ccc(CN(Cc2ccccc2)C(=O)c2ccno2)cc1COc1ccc(NC(C)=O)cc1	.	.	.	.	.	-33%
Cc1ccsc1/C=N/N=C/c1sccc1C	-6%	8%	-5%	-13%	-2%	2%
O=C1C=C(N2CCCCC2)c2ccccc2C1=O	35µM*	17%	17%	45µM*	5%	-10%
CCC(CC)C(=O)Nc1ccc([N+](=O)[O-])cn1	-5%	6%	-2%	-3%	7%	33%
COc1cccc(CNC(=O)C2=C(C)C(=O)OC23CCN(C(C)=O)CC3)c1OC	.	.	.	.	1%	-21%
CC(C)Cc1csc(NC(=O)c2ccc(F)cc2)c1C(=O)O	-1%	-2%	5%	35µM*	-1%	-6%
CN1/C(=C/C=N/n2cnnc2)C(C)(C)c2ccccc21	-6%	2%	3%	-1%	.	-16%
Cc1ccc(-c2cc(NC(=O)COc3ccc(Cl)cc3C)on2)cc1	.	.	.	.	5%	8%
Cn1cc([C@]2(O)C(=O)Nc3ccc(F)cc32)c2ccccc21	?	4%	-9%	20%	.	.
COc1ccc(/C=C2/SC(=S)N(NS(=O)(=O)c3ccc(C)cc3)C2=O)cc1	?	0%	9%	?	12%	-29%
c1ccc2c(-c3csc(-c4ccncc4)n3)c[nH]c2c1	17%	5%	-7%	10%	-7%	7%

Source: PubChem BioAssay
